An excerpt weighted towards active compounds, which were near 5.4% of everything screened.
LASV entry inh: Lassa virus entry inhibition; hit rate 1.2% among 300,000; Lassa virus pseudotype entry inhibition, cell reporter; Potency, µM (series often up to 37.9 µM), most hits filed as inhibitors; AID 540256; calls by dose curve; tested in HEK293 cells; further: nearly all actives have a fitted effect of over 50% in size
Sm TGR block: blocks Schistosoma mansoni thioredoxin glutathione reductase. Q962Y6. purified TGR, DTNB reduction, TNB absorbance 405 nm. Potency, µM (titrated, usually from 114 µM), hits mostly inhibitors. hit rate 3% among 360,000. AID 485364; active means well fitted inhibition curve with a large enough effect; inconclusive means small, poorly fitted or top-dose-only effect; inactive means no such curve, though single readings can be large or run the other way; further: nearly all actives have a fitted effect of over 60% in size
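Kinetic colorimetric format: TGR-catalysed, NADPH-driven DTNB reduction monitored via TNB absorbance. Enzyme dispensed at 20 nM; compound exposure 15 min at room temperature before reaction start.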
Vaccinia Venus: vaccinia inhibition (Venus reporter); hit rate 0.46% among 330,000; AID 720580; Potency, µM (highest dose often 36.5 µM), most hits filed as inhibitors; Vaccinia virus Venus reporter expression, fluorescence; calls by dose curve; tested in A549 cells; further: nearly all actives have a fitted effect of over 30% in size
Marburg entry inh: Marburg virus entry inhibition; Marburg virus pseudotyped entry inhibition, cell reporter; Potency, µM (series often up to 37.8 µM), hits mostly inhibitors; hit rate 1.8% among 300,000; calls by dose curve; tested in HEK293 cells
FMDV inh: foot and mouth disease virus antiviral activity; FMDV antiviral cell-based qHTS; Potency, µM (top dose mostly 57.9 µM), actives largely listed as inhibitors; hit rate 1.2% among 410,000; calls by dose curve; tested in HEK293T cells; further: read-out not given here; nearly all actives have a fitted effect of over 45% in size
VACV mCherry inh: inhibitors of vaccinia virus infection (mCherry reporter signal); Vaccinia virus mCherry reporter infection, fluorescence; Potency, µM (doses to about 36.5 µM), hits mostly inhibitors; hit rate 0.63% among 310,000; calls by dose curve; tested in A549 cells; further: nearly all actives have a fitted effect of over 35% in size
Of the large screens only hits and unclear results are named; the others gave an inactive call.

CC(=O)NCc1ccc(C(=O)CSc2nnc(-c3ccncc3)n2Cc2ccccc2)o1	Sm TGR block 35µM (no result: Vaccinia Venus, VACV mCherry inh)
CCCn1c2ccccc2c2cnn(CC(=O)NCc3ccc(OC)cc3)c(=O)c21	Vaccinia Venus inconclusive (no result: Marburg entry inh)
COc1ccc(/C=N\NC(=O)c2ccc(F)cc2)cc1COc1cc(F)ccc1[N+](=O)[O-]	LASV entry inh inconclusive, FMDV inh 25µM
CCOc1ccc(NC(=O)CSc2ccccc2N)cc1	Vaccinia Venus inconclusive, Marburg entry inh 3.5µM, VACV mCherry inh inconclusive (no result: LASV entry inh)
Cc1ccc(C(=O)Nc2c(C(=O)NCc3ccc(Cl)cc3)sc3nc(C)cc(C)c23)cc1	none
COc1ccc(C(=O)N2CCC3(CC2)c2ccccc2[C@@H](NC(=O)c2ccccn2)[C@@H]3OC)c(O)c1	none (no result: LASV entry inh, Sm TGR block, Marburg entry inh)
O=C(Nc1ccc(F)cc1F)c1cc2nc(-c3ccco3)cc(C(F)(F)Cl)n2n1	Sm TGR block 50µM (no result: Marburg entry inh)
Cc1ccc(CNc2cc(-c3nn4c(C)nnc4s3)ccc2C)s1	Marburg entry inh inconclusive
CC1=CC(C)(C)Nc2ccc(Cc3ccc4c(c3)C(C)=CC(C)(C)N4)cc21	Sm TGR block 4µM (no result: LASV entry inh, Marburg entry inh)
CC(C)NC(=O)[C@@H]1C[C@@H](Sc2ccccn2)CN1C1CCN(C)CC1	none (no result: LASV entry inh, Sm TGR block, Marburg entry inh)
COc1cccc(Nc2ccccc2C(=O)O)c1	LASV entry inh inconclusive (no result: Sm TGR block)
O=C(O)c1ccc(N/N=C/c2cn(Cc3ccccc3F)c3ccccc23)cc1	FMDV inh inconclusive, VACV mCherry inh inconclusive (no result: LASV entry inh, Marburg entry inh)
COC(=O)c1ccc2c(=O)n(CCCCCC(=O)N3CCN(c4ccccc4)CC3)c(=O)[nH]c2c1	LASV entry inh inconclusive, Marburg entry inh inconclusive, FMDV inh 11µM
COC(=O)/C(=C\c1ccc(O)cc1)c1nc2ccccc2[nH]1	none (no result: LASV entry inh, Marburg entry inh)
C#CCOCCOCCOCCNc1nc(N2CCOCC2)nc(N2CCN(C(=O)[C@H](CCC(=O)O)n3cc(C(N)[C@H](C)CC)nn3)CC2)n1 (some centres not stated)	Sm TGR block 20µM (no result: LASV entry inh, Marburg entry inh)
CC(=O)Nc1cc(C(=O)N2CCSCC2)cc2ncn(CCc3ccccn3)c12	none (no result: LASV entry inh, Sm TGR block, Marburg entry inh)
O=C(CN1CCN(CCN2C(=O)c3cccc4cccc(c34)C2=O)CC1)c1ccc(Cl)cc1	Sm TGR block 14µM (no result: Vaccinia Venus, FMDV inh, VACV mCherry inh)
O=C(O)CSc1nnc(NC(=O)c2ccc3c(c2)OCO3)s1	LASV entry inh 8.9µM, Marburg entry inh inconclusive, FMDV inh inconclusive
O=C1c2cccc3cccc(c23)C(=O)N1Cc1cccnc1	Marburg entry inh inconclusive
C/C=C\C=C/C(=O)Nc1cccc(C2=NOC3(C2)C[C@@H](C(N)=O)N(C(=O)c2ccccc2)C3)c1 (some centres not stated)	Sm TGR block 3.2µM (no result: LASV entry inh, Vaccinia Venus, Marburg entry inh, FMDV inh, VACV mCherry inh)
Cc1ncsc1CCOC(=O)c1ccc(N2CCOCC2)c([N+](=O)[O-])c1	none (no result: LASV entry inh, Vaccinia Venus, Marburg entry inh, VACV mCherry inh)
CCCCCCN1C[C@@H](n2cc(C3CC3)nn2)[C@H](O)C[C@H]1c1ccccc1	none (no result: Sm TGR block, Vaccinia Venus, Marburg entry inh, FMDV inh, VACV mCherry inh)
O=C(NCc1ccccc1)C1CCN(S(=O)(=O)c2ccc3c(c2)CCCN3C(=O)C2CCC2)CC1	LASV entry inh inconclusive (no result: Marburg entry inh)
CCc1ccc(NC(=O)Cn2c(=O)n(CCCCC(=O)NCc3ccccc3Cl)c(=O)c3ccccc32)cc1	LASV entry inh inconclusive
CCn1nc(C)c2c(-c3ccccc3)cc(=O)n(C(C)C(=O)NCc3ccc(C)cc3)c21 (configuration not stated)	LASV entry inh inconclusive (no result: Marburg entry inh)
O=C(/C(=C/c1ccc(Cl)cc1)c1nc2ccccc2[nH]1)c1cccs1	Sm TGR block inconclusive, FMDV inh inconclusive (no result: LASV entry inh, Vaccinia Venus, VACV mCherry inh)
Cc1[nH]c2ccccc2c1C(C[N+](=O)[O-])c1cccs1 (configuration not stated)	LASV entry inh inconclusive, Marburg entry inh inconclusive, FMDV inh inconclusive
CN(c1ccccc1)S(=O)(=O)c1cccc(NC(=O)CSc2ncn[nH]2)c1	LASV entry inh inconclusive, Marburg entry inh inconclusive, FMDV inh 35.5µM
O=C(N/N=C/C(Br)=C/c1ccccc1)c1cccnc1	LASV entry inh inconclusive, Marburg entry inh inconclusive
O=C1C=CC(=O)N1c1ccccn1	none (no result: Sm TGR block)
CCOC(=O)C1=C(COC(=O)/C=C/c2ccc(C)o2)NC(=O)NC1C (configuration not stated)	Sm TGR block 22µM (no result: LASV entry inh, Vaccinia Venus, Marburg entry inh, VACV mCherry inh)
COC(=O)c1ccc2nc(Nc3nc4c(F)cc(F)cc4s3)sc2c1	LASV entry inh 3.16µM, Marburg entry inh 7.31µM, FMDV inh 0.251µM
COc1ccc(NC(=O)NC23CC4CC(CC(C4)C2)C3)cc1OC	none (no result: VACV mCherry inh)
CCOC(=O)/C(C#N)=C/C1=C(N2CCCC2)CC(C)(C)OC1	Marburg entry inh inconclusive (no result: VACV mCherry inh)
Cc1nccn1-c1c2c(c(C#N)c3nc4ccccc4n13)CCC2	Sm TGR block 25µM
CCCn1ncc(CN2CCC(C(=O)Nc3cccc(-c4cccc(F)c4)c3)CC2)c1C	LASV entry inh inconclusive, Vaccinia Venus inconclusive, Marburg entry inh 2.51µM, VACV mCherry inh inconclusive
COc1ccc(Sc2nc(-c3ccccn3)ncc2OC)cc1	LASV entry inh 20.6µM, Vaccinia Venus inconclusive, Marburg entry inh 16.4µM, VACV mCherry inh inconclusive
CCOc1ccc(/C=C/C(=O)C(C(N)=O)=C2SCCS2)cc1	Marburg entry inh inconclusive, VACV mCherry inh 4.5µM
CCOc1ccc(C(=O)Nc2nnc(S(=O)(=O)N(CC)c3ccccc3C)s2)cc1	none (no result: Marburg entry inh)
Nc1ccc(Br)c[n+]1Cc1cccc2cccnc12	Marburg entry inh 10µM
Fc1cc(F)cc(-c2c(-c3ccccc3)ncc3ccc(F)cc23)c1	Sm TGR block 44.7µM (no result: LASV entry inh, Marburg entry inh)
CCOc1ccc(-c2cc(CCCC(=O)NCCc3ccc(SC)cc3)no2)cc1	LASV entry inh inconclusive
Cc1ccc(CSC2=Nc3ccccc3C3=NC(CC(=O)NCc4cccs4)C(=O)N23)c(C)c1 (configuration not stated)	LASV entry inh inconclusive, FMDV inh inconclusive (no result: Marburg entry inh)
Cc1ccc(NC(=O)CSc2nc3ccccc3nc2Cc2ccccc2F)cc1F	none
CC(Cl)C(=O)NNc1cccc(Cl)n1 (configuration not stated)	Sm TGR block 13µM, Vaccinia Venus inconclusive, Marburg entry inh inconclusive (no result: VACV mCherry inh)
CC(=O)Nc1ccc(-c2cn3cc(C)ccc3n2)cc1	LASV entry inh inconclusive, Marburg entry inh inconclusive
CCN(c1cccc(C(F)(F)F)c1)S(=O)(=O)c1ccc2c(c1)CCN2C(C)=O	LASV entry inh 17.8µM, Vaccinia Venus inconclusive, Marburg entry inh inconclusive, FMDV inh inconclusive, VACV mCherry inh inconclusive
CC(C)(C)c1ccc(/C=C(\C#N)C(=O)Nc2ccccn2)cc1	none (no result: LASV entry inh, Vaccinia Venus, Marburg entry inh, VACV mCherry inh)
Cc1ccc(N2C(=O)NC(=O)/C(=C\c3ccc([N+](=O)[O-])o3)C2=O)cc1	Sm TGR block 8.91µM (no result: LASV entry inh, Vaccinia Venus, Marburg entry inh, FMDV inh, VACV mCherry inh)
COc1ccc(C(=O)c2ccc([N+](=O)[O-])cc2Cl)cc1	Sm TGR block 13µM, Marburg entry inh inconclusive
COc1cc(OC)c(NS(=O)(=O)c2c(C)nc3sc(C)cn3c2=O)cc1Cl	Vaccinia Venus inconclusive, VACV mCherry inh inconclusive (no result: Marburg entry inh)
COc1cc(/C=C2/CCCC(C(=O)C(F)(F)F)=C2O)ccc1O	Sm TGR block 35.5µM

Screening results (PubChem BioAssay)
